Screening results from PubChem BioAssay.
Shown are actives, neighbours in structure and some others; about 6% of the full set was active somewhere.
D1 agonist – activates the human D1 dopamine receptor. P21728. HEK293 T-REx D1 cells, calcium flux, agonist mode. activation, % at 2 µM. hit rate 1% among 360,000; in the data active = activation above about 30%; also: 0% is about no effect
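Tetracycline-induced HEK293 TREx D1 cells, force-coupled to calcium signalling, were dye-loaded with a no-wash calcium kit. Compound was pin-added after a 10 s baseline. Fluorescence was read kinetically at 1 cycle/s for 180 s, with calcium rises flagged as agonism.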
D1 potentiator – enhances dopamine response at the human D1 receptor | P21728 | HEK293 TREx D1 cells, calcium flux, dopamine EC20 potentiation | potentiation, % at 10 µM | hit rate 0.036% among 360,000 | AID 504651; in the data active = potentiation above about 30%; also: 0% is about no effect
DRD3 agonist – agonists of human D3 dopamine receptor | P35462 | D3R DiscoveRx beta-arrestin cells, luminescence, 90 min | max activation, % | hit rate 0.58% among 410,000 | AID 652048; in the data active = max activation above about 30%; also: 0% is about no effect
Target sequence (P35462 whole entry, looked up): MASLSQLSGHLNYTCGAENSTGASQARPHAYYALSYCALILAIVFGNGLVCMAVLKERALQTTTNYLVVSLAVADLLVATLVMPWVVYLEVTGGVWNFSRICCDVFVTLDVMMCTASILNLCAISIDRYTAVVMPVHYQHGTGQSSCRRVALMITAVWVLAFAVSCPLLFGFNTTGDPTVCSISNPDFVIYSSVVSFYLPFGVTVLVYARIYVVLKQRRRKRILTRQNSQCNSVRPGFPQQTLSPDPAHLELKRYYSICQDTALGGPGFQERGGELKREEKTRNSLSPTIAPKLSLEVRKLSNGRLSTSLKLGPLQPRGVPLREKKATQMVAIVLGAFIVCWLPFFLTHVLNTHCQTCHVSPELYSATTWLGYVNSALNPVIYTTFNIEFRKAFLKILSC
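Agonist mode: compounds and dopamine controls were applied to plated cells for 90 min at 37 degrees C after an overnight attachment at 1500 cells/well. Luminescent read-out followed 30 - 60 minutes at room temperature with DiscoveRx detection reagent.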
D1 antagonist – antagonists of human D1 dopamine receptor; AID 504652; HEK293 TREx D1 cells, calcium flux, dopamine EC80; hits give low values; activity change, negative = inhibition, % at 10 µM; hit rate 3.2% among 360,000; in the data active = activity change below about -30%; also: % is scaled to controls: 0 for no effect and ±100 for the full control effect
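Using tetracycline-induced force-coupled D1 Hek293 cells and a calcium dye, signals were followed for 180 s after compound, then for 180 s after EC80 dopamine, to detect inhibitors.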
DRD3 antagonist – antagonists of human D3 dopamine receptor; P35462; D3R cells, DiscoveRx beta-arrestin luminescence, antagonist mode; hits give low values; max response, negative = inhibition, %; hit rate 2.5% among 360,000; AID 652054; in the data active = max response below about -50%; inconclusive = no clear call, values can overlap the other calls; also: % is scaled to controls: 0 for no effect and ±100 for the full control effect
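Cells expressing the human receptor were seeded at 1500 cells/well, incubated overnight at 37 degrees C in 5% CO2, then exposed to library compounds with dopamine controls for 90 minutes at 37 degrees C before luminescent detection.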
Starred values were filed as active, the others as inactive; ? = inconclusive; nt = no result given.

SMILES	D1 agonist	D1 potentiator	DRD3 agonist	D1 antagonist	DRD3 antagonist
CC(Oc1ccccc1)C(=O)NC1CCN(Cc2ccccc2)CC1 (configuration not stated)	-0.5	-4.2	-8.3	2.7	-58.7*
NC1=NC2(CCN(Cc3ccccc3)CC2)n2c(nc3ccccc32)N1	0.8	-10.2	-8.8	-43.2*	-74.5*
CCCOc1ccc(-c2nn(-c3ccccc3)cc2/C=C2\SC(N)=NC2=O)cc1C	1.0	-10.3	12.5	-74.2*	22.6
c1ccc(-c2nc(-n3ccnc3)nc(-n3ccnc3)n2)cc1	2.7	-7.4	5.2	-13.7	27.8
Cc1ccc(C)c(S(=O)(=O)NCc2ccncc2)c1	11.0	-11.4	1.3	-42.8*	29.7
CCc1ccccc1NC(=O)c1nn(-c2ccc(C)cc2)c(=O)c2c1c1ccccc1n2C	2.1	-2.9	-19.8	-33.3*	nt
Cc1nn(Cc2ccc(F)cc2)c2sc(C(=O)Nc3ccccc3N3CCOCC3)cc12	2.1	0.6	6.4	3.8	17.7
Cc1ccc(C(=O)NC2CC3CCCC(C2)N3C(=O)NC2CCCCC2)cc1 (configuration not stated)	2.4	2.9	nt	4.6	nt
Cc1ccc(C)c(S(=O)(=O)NCc2ccc(C(=O)N3CCCCCC3)cc2)c1	13.1	-9.8	9.7	-31.9*	1.7
COc1ccc(-c2cc(C(=O)Nc3ccc(OC)c(OC)c3)[nH]n2)c(C)c1	nt	nt	-14.7	nt	-59.7*
CCN1CCN(CCNC(=O)c2ccc3nc(-c4cccc(C)c4)c(-c4cccc(C)c4)nc3c2)CC1	63.4*	-3.4	16.3	-6.3	1.5
O=C(Nc1ccccc1Oc1cccnc1)C1CCCN(C/C=C/c2ccc(F)cc2)C1 (configuration not stated)	4.9	1.0	-36.0	-30.3*	?
Cn1c(-c2sc3ccccc3c2Cl)n[nH]c1=S	2.4	-0.6	-5.8	-9.5	-75.7*
Cc1nc2cc(-c3ccccc3)nn2c(C)c1CCC(=O)NCc1cccc(Cl)c1	2.6	-5.1	5.4	-28.2	nt
C[C@@H]1CN([C@H](C)CO)C(=O)CCCn2nncc2CO[C@H]1CN(C)Cc1cccc(O)c1	nt	nt	-5.3	nt	-3.3
Cc1ccc(S(=O)(=O)N2CCOCC2)cc1NC(=O)COC(=O)Cn1c(C)csc1=O	3.0	-8.1	5.1	-30.6*	19.9
C/C(=N\Nc1ccc(C(=O)O)cc1)c1ccc(Br)cc1	0.6	-5.8	3.3	-9.1	1.1
CNc1nc(Sc2cccc(C(F)(F)F)c2)cc(C(F)(F)F)n1	1.0	-5.9	1.3	17.2	0.0
COc1ccc(/C=N/OCC(=O)Nn2c(C)nc3ccccc3c2=O)cc1	1.1	5.5	32.5*	-1.6	8.2
N#Cc1cc2ccccc2nc1SCc1cccnc1	1.4	-1.4	13.8	-20.7	-83.0*
CCN(CCO)Cc1csc2ccccc12	4.9	-1.6	6.8	-38.1*	-13.9
Cn1ncc(C(=O)Nc2ccc(OC(F)(F)F)cc2)c1-n1cccc1	0.3	-6.5	7.1	-22.1	3.1
CCN(CC)c1ccc2c(O)cc(=O)oc2c1	1.3	-2.3	-2.8	-8.4	8.5
Cc1ccc(N/C=C/c2onc(C)c2[N+](=O)[O-])cc1	32.6*	3.1	-3.5	3.8	-7.7
CC1([N+](=O)[O-])COC2(CCCCC2)OC1	nt	nt	82.7*	nt	-50.3*
CN(c1ccccc1)S(=O)(=O)c1ccc(C(=O)Nc2nnc(-c3ccc(F)cc3)o2)cc1	18.2	21.1	-3.7	-14.7	-87.9*
COc1ccc2oc(C(=O)OCC(=O)Nc3ccc(N4CCOCC4)cc3)c(C)c2c1	0.5	-19.8	3.7	-30.9*	4.5
CC1CCC(C(C)C)C(OC(=O)Cn2c(-c3ccccc3)[n+](C)c3ccccc32)C1 (configuration not stated)	0.5	-4.3	-20.7	-9.4	-18.6
Cc1c(Cl)cccc1NC(=S)N(CCCN1CCOCC1)Cc1ccco1	3.0	-3.6	-18.3	-10.6	0.0
CC(C)(C)NC(=O)C(c1ccc(C(F)(F)F)cc1)n1c(=O)c(-c2cc3ccccc3[nH]2)nc2ccccc21 (configuration not stated)	nt	nt	19.7	nt	17.1
